About 83,000 compounds went through this panel and 20% of them were active in at least one assay; those are over-represented in the sample as a whole.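 The endpoint reported here, percent growth, reads 100 for growth as untreated, 0 for no net growth and -100 for all cells dead.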 Activity calls are given as the source filed them. How the source made its calls: active means growth percent below 10; inactive means the rest.
Legend:
Experiment in all cases: NCI-60 one-dose screen, 48 h (100 = growth as untreated, 0 = no growth, -100 = all killed)
Details in all cases: 10 µM unless noted
NCI-H23 lung = test system: NCI-H23 lung
NCI-H226 lung = test system: NCI-H226 lung
NCI-H322M lung = test system: NCI-H322M lung
HOP-62 NSCLC = test system: HOP-62 NSCLC
NCI-H460 lung = test system: NCI-H460 lung
NCI-H522 lung = test system: NCI-H522 lung
A549/ATCC NSCLC = test system: A549/ATCC NSCLC
786-0 renal = test system: 786-0 renal
COLO 205 colon = test system: COLO 205 colon
DU-145 prostate = test system: DU-145 prostate
K-562 leukemia = test system: K-562 leukemia
MALME-3M melanoma = test system: MALME-3M melanoma
MDA-MB-231 breast = test system: MDA-MB-231 breast
RXF 393 renal = test system: RXF 393 renal
SF-268 CNS = test system: SF-268 CNS
SF-295 CNS = test system: SF-295 CNS
SF-539 CNS = test system: SF-539 CNS
UACC-257 melanoma = test system: UACC-257 melanoma
M14 melanoma = test system: M14 melanoma
HOP-92 NSCLC = test system: HOP-92 NSCLC

Measured: growth

c1csc(-c2[nH]nc3c2CCc2ccccc2-3)c1
active: COLO 205 colon -11.2%
inactive: NCI-H23 lung 95.8% | NCI-H226 lung 80.9% | NCI-H322M lung 55.4% | HOP-62 NSCLC 91.1% | NCI-H460 lung 55% | NCI-H522 lung 101% | A549/ATCC NSCLC 89.1% | 786-0 renal 103% | DU-145 prostate 103% | K-562 leukemia 114% | MALME-3M melanoma 79.3% | MDA-MB-231 breast 37.2% | RXF 393 renal 94.7% | SF-268 CNS 101% | SF-295 CNS 91.7% | SF-539 CNS 82.1% | UACC-257 melanoma 98.6% | M14 melanoma 107%

O=[N+]([O-])CC(O)c1ccccc1 (stereo not given)
inactive: NCI-H23 lung 93.1% | NCI-H226 lung 97.9% | NCI-H322M lung 118% | HOP-62 NSCLC 100% | NCI-H460 lung 101% | NCI-H522 lung 97.3% | 786-0 renal 80.3% | COLO 205 colon 113% | DU-145 prostate 109% | K-562 leukemia 99.4% | MALME-3M melanoma 122% | MDA-MB-231 breast 87.6% | RXF 393 renal 112% | SF-268 CNS 100% | SF-295 CNS 113% | SF-539 CNS 103% | UACC-257 melanoma 88.7% | M14 melanoma 97.6%

CCCCCCCCCCCCNCCCc1ccccc1
active: K-562 leukemia 2.28%
inactive: NCI-H23 lung 89.2% | NCI-H226 lung 96.6% | NCI-H322M lung 91.1% | HOP-62 NSCLC 95% | NCI-H460 lung 83.9% | NCI-H522 lung 63.6% | 786-0 renal 69.4% | DU-145 prostate 84% | MALME-3M melanoma 82.5% | MDA-MB-231 breast 61.3% | SF-268 CNS 80.6% | SF-295 CNS 102% | SF-539 CNS 69.6% | UACC-257 melanoma 82% | M14 melanoma 52%

CCCCCCCCCCCCCCCCCC[S+](C)CC (stereo not given)
inactive: NCI-H23 lung 36.3% | NCI-H226 lung 17.5% | HOP-62 NSCLC 15.6% | NCI-H460 lung 33.6% | HOP-92 NSCLC 27.3% | NCI-H522 lung 30.2% | A549/ATCC NSCLC 42.3% | 786-0 renal 29.1% | DU-145 prostate 64.3% | K-562 leukemia 47.9% | SF-268 CNS 30.6% | SF-295 CNS 68.8% | SF-539 CNS 31% | UACC-257 melanoma 45.8%
active: COLO 205 colon -38% | MDA-MB-231 breast -2.38% | RXF 393 renal -81% | M14 melanoma 4.94%

O=S(=O)(O)c1cnccn1
inactive: NCI-H23 lung 97.6% | NCI-H322M lung 101% | HOP-62 NSCLC 71.6% | NCI-H460 lung 123% | HOP-92 NSCLC 94.2% | NCI-H522 lung 96% | A549/ATCC NSCLC 73.9% | 786-0 renal 97.8% | COLO 205 colon 107% | DU-145 prostate 110% | K-562 leukemia 106% | MALME-3M melanoma 108% | MDA-MB-231 breast 108% | RXF 393 renal 114% | SF-268 CNS 102% | SF-295 CNS 101% | SF-539 CNS 97.2% | M14 melanoma 100%

CC(=O)OC1CC2CCC1(C)C2(C)C (stereo not given)
inactive: NCI-H23 lung 104% | NCI-H226 lung 103% | NCI-H460 lung 105% | HOP-92 NSCLC 84.1% | A549/ATCC NSCLC 101% | 786-0 renal 111% | COLO 205 colon 108% | DU-145 prostate 110% | MALME-3M melanoma 98.7% | MDA-MB-231 breast 101% | RXF 393 renal 114% | SF-268 CNS 104% | SF-295 CNS 94.5% | SF-539 CNS 104% | UACC-257 melanoma 99.6% | M14 melanoma 106%

CCCc1cc(=O)oc2c3c(c4c(c12)OC(C)(C)CC4)OC(C)[C@H](C)[C@@H]3O (stereo not given in full)
active: HOP-92 NSCLC -1.36%
inactive: NCI-H23 lung 81.4% | NCI-H226 lung 81.1% | NCI-H322M lung 106% | NCI-H460 lung 85.7% | NCI-H522 lung 57.7% | A549/ATCC NSCLC 72% | 786-0 renal 86.4% | COLO 205 colon 96.1% | DU-145 prostate 104% | K-562 leukemia 71.2% | MALME-3M melanoma 139% | MDA-MB-231 breast 79.9% | RXF 393 renal 77.5% | SF-268 CNS 94.4% | SF-295 CNS 44.5% | SF-539 CNS 108% | UACC-257 melanoma 104% | M14 melanoma 102%

CCCCCCCCCCCC1=NCCCN1CCCC
inactive: NCI-H23 lung 94.2% | NCI-H322M lung 98.1% | HOP-62 NSCLC 94.6% | NCI-H460 lung 101% | HOP-92 NSCLC 74.8% | NCI-H522 lung 97.6% | A549/ATCC NSCLC 97.6% | 786-0 renal 99.1% | COLO 205 colon 98% | DU-145 prostate 103% | K-562 leukemia 80.3% | MALME-3M melanoma 106% | MDA-MB-231 breast 78.8% | RXF 393 renal 122% | SF-268 CNS 101% | SF-295 CNS 101% | SF-539 CNS 110% | UACC-257 melanoma 92.3% | M14 melanoma 100%

CC(CSc1n[nH]c(=S)s1)c1ccccc1 (stereo not given)
inactive: NCI-H23 lung 106% | NCI-H322M lung 118% | HOP-62 NSCLC 108% | NCI-H460 lung 114% | HOP-92 NSCLC 101% | NCI-H522 lung 79.3% | A549/ATCC NSCLC 103% | 786-0 renal 111% | COLO 205 colon 105% | DU-145 prostate 117% | K-562 leukemia 103% | MALME-3M melanoma 110% | MDA-MB-231 breast 103% | RXF 393 renal 118% | SF-268 CNS 109% | SF-295 CNS 106% | SF-539 CNS 119% | UACC-257 melanoma 112% | M14 melanoma 106%

COC(=O)C(=[N+]=[N-])C(=O)c1ccc([N+](=O)[O-])o1
active: NCI-H522 lung -61.8%
inactive: NCI-H23 lung 77.6% | NCI-H322M lung 103% | HOP-62 NSCLC 89.7% | NCI-H460 lung 94% | HOP-92 NSCLC 83.1% | A549/ATCC NSCLC 65.2% | 786-0 renal 107% | COLO 205 colon 23% | DU-145 prostate 104% | K-562 leukemia 81.6% | MALME-3M melanoma 25.4% | MDA-MB-231 breast 97.6% | RXF 393 renal 81.3% | SF-268 CNS 92.4% | SF-295 CNS 108% | SF-539 CNS 104% | UACC-257 melanoma 61.5%

Source: PubChem BioAssay (NCI)
